The target in assay [1] is Glutathione peroxidase 1 (Homo sapiens) (UniProt P07203). Nature of the assay: Primary qHTS Assay for Inhibitors of Recombinant Selenoprotein Glutathione Peroxidase 1 (GPX1) (AID 1845191). Further: nearly all actives have a fitted effect of over 65% in size. On activity, negative = inhibition: on the % scale 0 is the no-effect control and ±100 the full control effect. The method in brief:
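GR-coupled assay: compounds preincubated 30 min at room temperature with GPX1, then reaction started with CHP; final 10 nM GPX1, 1 mM GSH, 0.5 mM CHP, 0.5 mM NADPH, 100 nM GR, 0.01% BSA, pH 7.5 Tris buffer. NADPH fluorescence (340/450 nm) read at 0 and 15 min.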
(qHTS replaces the single test concentration by a dilution series.)

Assay [2] concerns the target Phospholipid hydroperoxide glutathione peroxidase GPX4 (Homo sapiens) (UniProt P36969). The assay is described as follows: Primary qHTS Assay for Inhibitors of Recombinant Selenoprotein Glutathione Peroxidase 4 (GPX4) (AID 1845192). Further: nearly all actives have a fitted effect of over 65% in size. On activity change, negative = inhibition: series mostly up to about 50 µM; on the % scale 0 is the no-effect control and ±100 the full control effect. Put shortly:
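GR-coupled assay: recombinant GPX4 preincubated 30 min with compound at room temperature; final 200 nM GPX4, 1 mM GSH, 0.5 mM cumene hydroperoxide, 0.5 mM NADPH, 100 nM GR, 0.01% BSA, pH 7.5 Tris. NADPH fluorescence (340/450 nm) read at 0 and 15 min.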

In assay [3] the target is Luciferin 4-monooxygenase (Photinus pyralis) (UniProt P08659). The assay is described as follows: Primary firefly luciferase (FLuc) qHTS assay for identification of artifact compounds. (AID 1845220). Further: nearly all actives have a fitted effect of over 60% in size. Further: potency means the concentration at half of the fitted maximal effect.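 On activity change, negative = inhibition: series mostly up to about 54 µM; plate controls were DMSO vehicle for no effect and no enzyme for full effect.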 The method in brief: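 Titrated compounds were incubated 15 min at RT, protected from light, with luciferin and ATP at 10 uM; reaction started with 10 nM FLuc, luminescence imaged at 5 min, and concentration-response fitted by Hill equation.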

Assay [4] in a line: Primary fluorescence-based thiol-reactive (MSTI) qHTS assay for identification of artifact compounds. (AID 1845221). Further: nearly all actives have a fitted effect of over 65% in size. Further: potency means the concentration at half of the fitted maximal effect.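 On activity change, negative = thiol reactive: series mostly up to about 54 µM; thiol-reactive compounds lower the probe fluorescence signal.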 The method in brief: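 A multi-concentration qHTS design tested compounds against 4 uM MSTI, pH 7.4 phosphate-buffered saline. Plates were protected from light for 1 h at room temperature before imaging fluorescence.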
The test system of assay [5] is Nanoluciferase (engineered Oplophorus gracilirostris luciferase). Nature of the assay: Primary Nanoluciferase (NLuc) qHTS assay for identification of artifact compounds. (AID 1845222).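 Further: NLuc secreted into diluted conditioned medium of S16 cells; series mostly up to about 54 µM; 0% = DMSO and -100% = no enzyme.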 Put shortly: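 qHTS format, against NLuc in S16 cell-conditioned medium. Nano-Glo substrate 1:100 was added after 15 min at room temperature. Luminescence was taken after a further 5 min.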

The nature of assay [6]: Primary redox qHTS assay for identification of artifact compounds. (AID 1845223).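 Further: 0% = DMSO and 100% = reference compound.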 Put shortly: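 Amplex Red (25 uM) and HRP (250 mU/mL) in HBSS, with compounds for 15 min, then 250 uM DTT for 30 min, room temperature, dark. Fluorescence 525/598 nm read; normalized to DMSO and 10 uM DA3003; Hill fit.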

These results are taken from PubChem BioAssay (NCATS).

Values without a mark were called inactive. Results filed as inconclusive are left out. Activity calls are given as the source filed them. The call rests on the fitted dose curve; in most records, active means well fitted curve in the direction sought with a large enough effect; inconclusive means small, poorly fitted or top-dose-only effect, or another doubt; inactive means no such curve, though single readings can be large; an effect the other way counts as inactive or inconclusive.

Chain of Glutathione peroxidase 1 (Homo sapiens) (P07203 whole entry, looked up): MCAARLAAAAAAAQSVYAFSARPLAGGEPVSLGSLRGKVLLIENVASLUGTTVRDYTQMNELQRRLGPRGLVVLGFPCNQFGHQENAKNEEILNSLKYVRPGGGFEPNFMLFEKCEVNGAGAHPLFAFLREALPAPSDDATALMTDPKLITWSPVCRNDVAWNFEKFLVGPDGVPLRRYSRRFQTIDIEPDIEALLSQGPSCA
Chain of Phospholipid hydroperoxide glutathione peroxidase GPX4 (Homo sapiens) (P36969 whole entry, looked up): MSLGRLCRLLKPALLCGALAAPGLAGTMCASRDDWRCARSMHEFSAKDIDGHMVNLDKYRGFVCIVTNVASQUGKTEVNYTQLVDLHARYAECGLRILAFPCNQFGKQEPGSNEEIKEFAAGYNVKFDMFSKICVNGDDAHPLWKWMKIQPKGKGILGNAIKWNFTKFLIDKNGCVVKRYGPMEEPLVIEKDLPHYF

Turning to `C[C@@]1(O)[C@H](O)[C@@H](CO)O[C@H]1n1cnc2c(=O)[nH]c(N)nc21`, the Potency entry in assay [1], in assay [2], in assay [3], in assay [4], in assay [5] and in assay [6] was “inactive” throughout.
In the case of `CC(=O)OCC1OC(O[C@H]2CC[C@]34C[C@]35CC(O)[C@]3(C)[C@@H]([C@H](C)CC/C=C(\C)C(=O)O)C(O)C[C@@]3(C)C5CC[C@H]4C2(C)C)C(O)C(O)C1OC1OCC(O)C(O)C1O` (stereo partly drawn), the Potency result in assay [1] and in assay [2] was “inactive” throughout. Also, the outcome in assay [3] is “inactive [at 11.6 µM]”. The activity change, negative = thiol reactive in assay [4] was 154% [at 11.5 µM]. The activity, negative = inhibition in assay [5] was -3.42% [at 11.6 µM]. For the same compound, the redox activity (% of DA3003) in assay [6] was -5.4% [at 11.5 µM].
In the case of `COc1ccc(CC(=O)NCc2ccccc2-c2ccccc2C(=O)NCCc2cccnc2)cc1`, the Potency result in assay [1], in assay [2], in assay [3], in assay [4], in assay [5] and in assay [6] was “inactive” throughout.
For the compound `C=C(C(=O)O)C1CC(O)C2(C)CCCC(C)(O)C2C1` (stereo not drawn), the Potency entry in assay [1], in assay [2], in assay [3], in assay [5] and in assay [6] was “inactive” each time. In addition, the Potency in assay [4] was 11.9 µM (active).
As for `CCC(C)C(N)C(=O)NCCN1CCOCC1` (stereo not drawn), the Potency result in assay [1], in assay [2], in assay [3], in assay [4], in assay [5] and in assay [6] was “inactive” each time.
With `COC(=O)C[C@@H]1C(C(=O)O)=CO[C@@H](O[C@@H]2O[C@H](CO)[C@@H](O)[C@H](O)[C@H]2O)/C1=C\COC(=O)/C=C/c1ccc(O)c(OC)c1`, the Potency result in assay [1], in assay [2], in assay [3], in assay [4], in assay [5] and in assay [6] was “inactive” each time.
Take `CC1(C)CC[C@]2(C(=O)O[C@@H]3O[C@H](CO)[C@@H](O)[C@H](O)[C@H]3O)CC[C@]3(C)C(=CCC4[C@@]5(C)CC[C@H](O[C@@H]6O[C@H](C(=O)O)[C@@H](O[C@@H]7O[C@H](CO)[C@@H](O)[C@H](O)[C@H]7O)[C@H](O)[C@H]6O[C@@H]6O[C@H](CO)[C@@H](O)[C@H](O)[C@H]6O)C(C)(C)C5CC[C@]43C)C2C1` (stereo partly drawn): the Potency result in assay [1] and in assay [2] was “inactive” in each case. Also, in assay [3], the outcome was “inactive [at 11.6 µM]”. In addition, the activity change, negative = thiol reactive in assay [4] was 240% [at 11.5 µM]. Further, the activity, negative = inhibition in assay [5] was 0% [at 11.6 µM]. Also, in assay [6], the redox activity (% of DA3003) is 12.6% [at 11.5 µM].
As to `CC(C)=CCC[C@](C)(O[C@@H]1O[C@H](CO[C@@H]2O[C@@H](CO)[C@H](O)[C@H]2O[C@@H]2OC[C@@H](O)[C@H](O)[C@H]2O)[C@@H](O)[C@H](O)[C@H]1O)[C@H]1CC[C@]2(C)[C@@H]1[C@H](O)CC1[C@@]3(C)CC[C@H](O[C@@H]4O[C@H](CO)[C@@H](O)[C@H](O)[C@H]4O[C@@H]4O[C@H](CO)[C@@H](O)[C@H](O)[C@H]4O)C(C)(C)C3CC[C@]12C` (stereo partly drawn), the Potency result in assay [1] and in assay [2] was “inactive” throughout. In assay [3], the activity change, negative = inhibition was 0.984% [at 11.6 µM]. Besides, the activity change, negative = thiol reactive in assay [4] was 132% [at 11.5 µM]. In assay [5], the activity, negative = inhibition was 0% [at 11.6 µM]. Further, the redox activity (% of DA3003) in assay [6] is -2.65% [at 11.5 µM].
Take `CN1CCc2cc(Cl)c(O)cc2[C@@H](c2cccc3c2OCC3)C1`: the Potency result in assay [1], in assay [2], in assay [3], in assay [4], in assay [5] and in assay [6] was “inactive” each time.
In the case of `O=C(NC1CCN(CC(F)(F)F)CC1)c1ccc(-c2cccc(F)c2)nc1`, the Potency entry in assay [1], in assay [2], in assay [3], in assay [4], in assay [5] and in assay [6] was “inactive” in each case.
Turning to `CC(C)(O)c1ccc2c(c1)C(=O)C[C@H]1[C@](C)(C(=O)O)CCC[C@]21C`, the Potency entry in assay [1], in assay [2], in assay [3], in assay [4], in assay [5] and in assay [6] was “inactive” throughout.
Regarding `CC(C)C1NC(=O)C(CC2(O)c3ccccc3N3C(=O)C(Cc4ccccc4)NC32)NC1=O` (stereo not drawn), the Potency result in assay [1], in assay [2], in assay [3], in assay [4], in assay [5] and in assay [6] was “inactive” throughout.
With `Oc1ccccc1-c1cc(-c2ccccc2F)[nH]n1`, the Potency entry in assay [1], in assay [2], in assay [4], in assay [5] and in assay [6] was “inactive” in each case. Also, the Potency in assay [3] was 1.69 µM (active).
For `COc1cc(CCCO)ccc1O[C@@H]1O[C@H](CO)[C@@H](O)[C@H](O)[C@H]1O`, the Potency entry in assay [1], in assay [2], in assay [3], in assay [5] and in assay [6] was “inactive” throughout. In addition, the Potency in assay [4] is 16.5 µM (active).
Regarding `C[C@H]1CCN2C[C@]34C[C@@]5(C(=O)Nc6c5ccc5c6OC=CC(C)(C)O5)C(C)(C)C3C[C@]12C(=O)N4C` (stereo partly drawn), the Potency result in assay [1], in assay [2], in assay [3], in assay [4], in assay [5] and in assay [6] was “inactive” in each case.
Take `C=CC(C)(O)CC/C=C(\C)COC1O[C@H](CO)[C@@H](O)[C@H](O)[C@H]1O` (stereo partly drawn): the Potency entry in assay [1], in assay [2], in assay [3], in assay [5] and in assay [6] was “inactive” throughout. Further, the Potency in assay [4] was 2.93 µM (active).
On to `C=C(C(=O)O)[C@@H]1CC[C@@]2(C)CC[C@@H](O)C(=C)C2C1` (stereo partly drawn), for which the Potency entry in assay [1], in assay [2], in assay [3], in assay [5] and in assay [6] was “inactive” in each case. Moreover, in assay [4], the Potency is 23.8 µM (active).
On to `C=C1CCC2[C@@](C)(C(=O)O)CCC[C@@]2(C)[C@@H]1CCc1ccoc1` (stereo partly drawn), for which the Potency result in assay [1], in assay [2], in assay [3], in assay [4], in assay [5] and in assay [6] was “inactive” in each case.
